Laboratory results reported in the supplement of paper PMC10503962.

Each molecule was assayed on Trichuris muris adult worms (assay: mean motility score (Paragon pixel variance) of adult worms (arbitrary units); higher = more motile worms, i.e. less anthelmintic effect; extreme values may be limits of the assay). Conditions: 100 µM; 24 h.
Outline: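 Each drug was tested with three worms in three wells, run over three separate occasions and vehicle and positive controls included. The worms were single adult Trichuris muris from infected NOD SCID mice, held for 24 h at 37°C and 5% CO2 in 100 μL RPMI-1640 with antibiotics and drug at 100 μM (1% v/v DMSO) in 96-well plates. Motility score was derived by Paragon pixel-variance analysis of films from an automated phenotyping platform and averaged over replicate wells.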

Compound	mean motility score
Oc1ncc(F)c(O)n1 [fluorouracil]	3090
N[C@@H](CC(=O)O)C(=O)O [aspartic acid]	3610
CN(C)[C@@H]1C(O)=C(C(N)=O)C(=O)[C@@]2(O)C(O)=C3C(=O)c4c(O)cccc4[C@@](C)(O)[C@H]3[C@H](O)[C@@H]12 [oxytetracycline]	2120
COc1ccccc1N1CCN(CC(O)COc2cccc3ccccc23)CC1 (stereo unspecified) [naftopidil]	3040
O=c1ccc2ccccc2o1 [coumarin]	3690
O=C1c2ccccc2C(=O)C1c1ccccc1 [phenindione]	4420
